The text below walks through data of PubChem BioAssay (NCI).

Test [1] can be described thus: NCI Yeast Anticancer Drug Screen. Data for the rad50 strain (AID 155).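 Further: 0% = growth of vehicle-only cultures of the same strain.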 The settings on record: S. cerevisiae rad50 strain growth inhibition; at 50.0 µM; stronger effect = higher value. In short, it runs like this: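 DNA repair mutant yeast, compound exposure, growth read-out; inhibition is taken relative to vehicle.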
A short description of test [2]: NCI Yeast Anticancer Drug Screen. Data for the mec2-1 strain (AID 157). The settings on record: S. cerevisiae mec2-1 strain, at 50.0 µM, stronger effect = higher value. The gist of the method: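 Using mec2-1 yeast: add compound, measure growth, express inhibition versus vehicle-treated cultures.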
Test [3] in a line: NCI Yeast Anticancer Drug Screen. Data for the sgs1 mgt1 strain (AID 161).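 Further: 0% = growth of cultures given vehicle only.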 The note with it: S. cerevisiae sgs1 mgt1 strain, at 50.0 µM, stronger effect = higher value. The gist of the method: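 Yeast cells carrying a defined DNA-repair defect were exposed to test compounds. Growth inhibition was measured relative to vehicle-treated controls.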
The nature of test [4]: NCI Yeast Anticancer Drug Screen. Data for the cln2 rad14 strain (AID 165).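 Further: 0% = growth equal to vehicle treated cultures.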 The note with it: S. cerevisiae cln2 rad14 strain, at 50.0 µM, stronger effect = higher value. In short, it runs like this: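 Yeast strain cln2 rad14, bearing defects in cell cycle control and DNA repair, serves as the test system; values reflect growth inhibition compared with vehicle.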
Test [5] is described as follows: NCI Yeast Anticancer Drug Screen. Data for the bub3 strain (AID 167). The note with it: S. cerevisiae bub3 mutant strain, at 50.0 µM, stronger effect = higher value. In short, it runs like this:
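In this screen, a yeast mutant lacking normal mitotic checkpoint function is challenged with compound. Relative growth versus vehicle gives the inhibition value.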

The nature of test [6]: NCI Yeast Anticancer Drug Screen. Data for the mlh1 rad18 strain (AID 175). The settings on record: S. cerevisiae mlh1 rad18 strain growth inhibition; at 50.0 µM; stronger effect = higher value. In short, it runs like this:
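Steps: expose repair-defective yeast to compound; measure growth; express inhibition against vehicle-treated controls.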

Structures are written as SMILES. About 79,000 compounds went through this panel and 15% of them were active in at least one assay; those are over-represented in the sample as a whole. Unmarked numbers belong to inactive results. Activity calls are given as the source filed them. No stated cut-off is given here; in the data, active means growth inhibition above about 70%; inactive means the rest.

With `CCCN(C)C(C)(C)C(=O)c1ccccc1`, the growth inhibition in test [1] was 8.8%; in test [2] it was -3.95%; in test [3] it was -20.2%; in test [4] it was -10.2%; in test [5], -18.9%; in test [6], -8.1%.

For `O=C1CCCN1`, the growth inhibition in test [1] was -8.1%; in test [2] it was -1.7%; in test [3], 3.1%; in test [4], -4.85%; in test [5] it was -0.2%; in test [6], -11.7%.

As for `CCCOC(=O)CCl`, the growth inhibition in test [1] is 15.4%; in test [2] it was 15.2%; in test [3], 30.1%; in test [4], 5.25%; in test [5] it was 5.15%; in test [6] it was 20.3%.

`O=C(CCBr)Nc1ccc(Cl)cc1C(=O)c1ccccc1`: the growth inhibition in test [1] is 6.65%; in test [2] it was 5.5%; in test [3], 10.2%; in test [4], -2%; in test [5], 54.8%; in test [6], -5.95%.

With `CCCCN(CCCC)C(=O)C1C=C2c3cccc4[nH]cc(c34)CC2N(C)C1` (stereo not given), the growth inhibition is -0.85% in test [1]; -1.3% in test [2]; -11.2% in test [3]; -13.2% in test [4]; 6.65% in test [5]; 37.4% in test [6].

For the compound `CCCCCC(=O)c1c(O)cc2c(c1O)C(=O)c1c(O)cc(O)cc1C2=O`, the growth inhibition is 10.2% in test [1]; 2.25% in test [2]; 6.1% in test [3]; 10.3% in test [4]; 8.35% in test [5]; -5.7% in test [6].

For `Oc1ccccc1C=NCCN=Cc1ccccc1O.[Fe]`, the growth inhibition in test [1] is 11.8%; in test [2] it was 22.2%; in test [3], 5.35%; in test [4], 6.25%; in test [5], 46%; in test [6] it was 13.6%.

For `CCC1(CCNC(=O)CCl)C(=O)NC(=O)NC1=O`, the growth inhibition in test [1] was 3.05%; in test [2] it was -4.5%; in test [3], 6.8%; in test [4] it was -38.1%; in test [5] it was 4.55%; in test [6], -8.6%.

As for `Nc1noc(N)n1`, the growth inhibition in test [1] was -43%; in test [2], -22.1%; in test [3], -26.8%; in test [4], -23.1%; in test [5], -18.1%; in test [6], -28.4%.

On to `COC12C(COC(N)=O)C3=C(C(=O)C(C)=C(N4CC4)C3=O)N1CC1NC12` (stereo not given), for which the growth inhibition in test [1] is 87.7% (active); in test [2], 90.3% (active); in test [3], 90.9% (active); in test [4], 86.3% (active); in test [5], 88.8% (active); in test [6] it was 87.2% (active).

For the compound `O=S(=O)(F)c1ccccc1`, the growth inhibition was 35.8% in test [1]; -0.6% in test [2]; -11.4% in test [3]; -59.8% in test [4]; 2.1% in test [5]; 6.85% in test [6].

With `C=Cn1nnnc1N`, the growth inhibition in test [1] was -3%; in test [2], 2.05%; in test [3], -10.3%; in test [4], 8.6%; in test [5], 14.3%; in test [6] it was 4.5%.

Turning to `CC1=C[C@H]2O[C@@H]3[C@H](OC(=O)CCl)[C@@H](O)[C@](C)(C2(COC(=O)CCl)CC1)[C@@]31CO1` (stereo not given in full), the growth inhibition in test [1] was 91.8% (active); in test [2], 92.8% (active); in test [3] it was 92.7% (active); in test [4], 91.6% (active); in test [5], 92.2% (active); in test [6], 91.2% (active).

For `O=NN1CCCCCC1C(=O)O` (stereo not given), the growth inhibition in test [1] was -22.1%; in test [2], 1%; in test [3], -20.9%; in test [4], -24.7%; in test [5], 2.7%; in test [6] it was -0.25%.

In the case of `CC(=O)N1CN2CN(C1)CN(C(C)=O)C2`, the growth inhibition in test [1] is 0.3%; in test [2], -8.95%; in test [3], -5.3%; in test [4], -26.6%; in test [5], -9.05%; in test [6] it was -5.85%.

On to `CC(=O)OC(c1ccccc1Cl)C(Cl)(Cl)Cl` (stereo not given), for which the growth inhibition was -16.9% in test [1]; -9.35% in test [2]; -4.65% in test [3]; -39.9% in test [4]; -14.2% in test [5]; -5.55% in test [6].

For `N.N.N.N.N.O=C([O-])C(=O)[O-].[Co+3].[O-][Cl+3]([O-])([O-])O.[O-][Cl+3]([O-])([O-])[O-]`, the growth inhibition in test [1] was -12.3%; in test [2] it was 11.8%; in test [3] it was -22.9%; in test [4], 6.2%; in test [5], 0.8%; in test [6], -12.7%.

Regarding `Nc1ccc(N)cc1`, the growth inhibition in test [1] was 10.9%; in test [2], 25.8%; in test [3] it was -23.7%; in test [4], -7.4%; in test [5], -5.9%; in test [6], -1%.

With `N#CCC(=O)c1ccccc1`, the growth inhibition in test [1] is 3.3%; in test [2], 29.9%; in test [3] it was -0.25%; in test [4] it was -20.7%; in test [5], -10.9%; in test [6], 1.4%.

As for `CN(C(=O)COc1ccc([N+](=O)[O-])cc1Cl)c1ccc(S(=O)(=O)F)cc1`, the growth inhibition was 13.8% in test [1]; -1.85% in test [2]; -10.9% in test [3]; -10.4% in test [4]; 1.25% in test [5]; 16.5% in test [6].
